From PubChem BioAssay (Tox21)
Values joined by “and” are separate entries in the source; they are usually repeats but may differ in a detail not shown here. Equal entries are not always repeated. Records with an inconclusive call do not appear. Where a call stands in place of a potency, no number is given. Where a structure was tested more than once in an assay, its records may differ in their call. Active and inactive are the calls of the source. Unless noted, calls follow the shape of the full dose curve.

Key:
[1] = Nuclear factor erythroid 2-related factor 2/antioxidant responsive element (Nrf2/ARE) small molecule agonists: qHTS cell viability counter screen in human keratinocytes (AID 1919968; active = well fitted curve in the direction sought with a large enough effect in the repeat runs; an effect the other way counts as inactive or inconclusive; also: nearly all actives have a fitted effect of over 55% in size)
How it was run: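 Fluorescence read-out from CellTiter-Fluor after 1 h at 37 C. Wells held HaCaT-derived ARE-luciferase reporter cells (1,500/well) treated 23 h with DMSO-dissolved compounds. Run in the same wells as the luciferase agonist read.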

[2] = Nuclear factor erythroid 2-related factor 2/antioxidant responsive element (Nrf2/ARE) small molecule agonists: luciferase reporter gene qHTS assay in human keratinocytes (AID 1919969); also: nearly all actives have a fitted effect of over 35% in size; also: potency is read from the fitted curve at half-maximal effect
[3] = target: Gonadotropin-releasing hormone receptor (Homo sapiens) (UniProt P30968); experiment: Human gonadotropin-releasing hormone receptor (GnRHR) small molecule agonists, calcium flux assay in GnRHR-HEK293 cells (AID 1920063); also: nearly all actives have a fitted effect of over 35% in size
Sequence of Gonadotropin-releasing hormone receptor (Homo sapiens) (P30968 whole entry, looked up): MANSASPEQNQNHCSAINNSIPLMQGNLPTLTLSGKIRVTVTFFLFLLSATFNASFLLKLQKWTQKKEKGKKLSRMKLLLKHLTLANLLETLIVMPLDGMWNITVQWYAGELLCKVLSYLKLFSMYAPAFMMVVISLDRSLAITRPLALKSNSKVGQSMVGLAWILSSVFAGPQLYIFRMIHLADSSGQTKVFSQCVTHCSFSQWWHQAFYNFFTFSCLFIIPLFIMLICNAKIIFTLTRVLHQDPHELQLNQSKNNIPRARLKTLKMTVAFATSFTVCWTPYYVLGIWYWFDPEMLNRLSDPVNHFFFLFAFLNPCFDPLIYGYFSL
How it was run: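 Calcium-dye fluorescence, Ex/Em=480/540, recorded every 1 sec over 3 min after compound addition to GnRHR-HEK293 cells. Cells had been seeded 18 hours earlier and dye-loaded for 1 hour at 37 C. Fifteen concentrations, triplicates.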

[4] = target: KiSS-1 receptor (Homo sapiens) (UniProt Q969F8); experiment: Human kisspeptin (KISS1R) small molecule agonists, calcium flux assay in KISS1R-HEK293 cells (AID 1920064; active = well fitted curve in the direction sought with a large enough effect in the repeat runs; an effect the other way counts as inactive or inconclusive)
Sequence of KiSS-1 receptor (Homo sapiens) (Q969F8 whole entry, looked up): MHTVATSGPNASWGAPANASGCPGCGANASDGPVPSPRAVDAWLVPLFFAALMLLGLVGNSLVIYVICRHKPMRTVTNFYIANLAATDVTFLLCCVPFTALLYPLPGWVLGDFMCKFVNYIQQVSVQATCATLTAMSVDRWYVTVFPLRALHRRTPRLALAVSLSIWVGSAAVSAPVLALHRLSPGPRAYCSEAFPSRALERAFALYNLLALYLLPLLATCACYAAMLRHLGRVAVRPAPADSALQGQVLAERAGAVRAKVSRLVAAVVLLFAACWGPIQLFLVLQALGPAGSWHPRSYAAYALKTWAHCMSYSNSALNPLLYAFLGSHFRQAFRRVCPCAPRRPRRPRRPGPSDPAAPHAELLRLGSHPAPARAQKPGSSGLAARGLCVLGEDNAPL
How it was run: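 Calcium flux read-out: kinetic fluorescence at Ex/Em=480/540, 1 s intervals over 3 min, after pin-tool compound addition to dye-loaded KISS1R-HEK293 cells. Fifteen concentrations, triplicates.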

[5] = G protein-coupled receptor (GPCR) small molecule agonists, calcium flux assay: HEK293 wild type cell line counter screen (AID 1920065)
How it was run: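 Agonist mode; 18 h seeding at 37 C, 1 h dye load at 37 C; compounds pinned from DMSO, ATP as positive control; kinetic fluorescence 480/540 nm, 3 min, 1 s reads; 15 concentrations, triplicate.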

[6] = p53 small molecule agonists, cell-based qHTS assay with rat liver microsomes (AID 1963578)
How it was run: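 Compound in DMSO added to p53RE-bla cells 5 h post-plating; rat microsomes/NADPH 0.5 mg/mL final; 16 h, 37 C; LiveBLAzer 2 h RT.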

[7] = p53 small molecule agonists, cell-based qHTS assay with human liver microsomes: qHTS cell viability counter screen (AID 1963579); also: nearly all actives have a fitted effect of over 45% in size
How it was run: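 HLM-supplemented (0.5 mg/mL final) and NADPH-supplemented (0.5 mg/mL final) p53RE-bla cultures, 4,000 cells per well, were dosed with compounds in DMSO for 16 h at 37 C; luminescent ATP detection (CellTiter-Glo, 30 min, room temperature) quantified surviving cells.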

[8] = p53 small molecule agonists, cell-based qHTS assay (AID 1963582; active = well fitted activation curve with a large enough effect in the signal ratio in the repeat runs, not every such curve was filed as active; the % refers to the signal ratio)
How it was run: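 Fluorescence intensity read-out of a beta-lactamase reporter under a p53 response element. Cells were exposed to DMSO-dissolved compounds for 16 h at 37 C, then developed with FRET substrate for 2 h at RT.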

[9] = target: 5-hydroxytryptamine receptor 2A (Homo sapiens) (UniProt P28223); experiment: 5-hydroxytryptamine receptor 2A (HTR2A) small molecule antagonists, cell-based qHTS assay (AID 1963586); also: nearly all actives have a fitted effect of over 45% in size
Sequence of 5-hydroxytryptamine receptor 2A (Homo sapiens) (P28223 whole entry, looked up): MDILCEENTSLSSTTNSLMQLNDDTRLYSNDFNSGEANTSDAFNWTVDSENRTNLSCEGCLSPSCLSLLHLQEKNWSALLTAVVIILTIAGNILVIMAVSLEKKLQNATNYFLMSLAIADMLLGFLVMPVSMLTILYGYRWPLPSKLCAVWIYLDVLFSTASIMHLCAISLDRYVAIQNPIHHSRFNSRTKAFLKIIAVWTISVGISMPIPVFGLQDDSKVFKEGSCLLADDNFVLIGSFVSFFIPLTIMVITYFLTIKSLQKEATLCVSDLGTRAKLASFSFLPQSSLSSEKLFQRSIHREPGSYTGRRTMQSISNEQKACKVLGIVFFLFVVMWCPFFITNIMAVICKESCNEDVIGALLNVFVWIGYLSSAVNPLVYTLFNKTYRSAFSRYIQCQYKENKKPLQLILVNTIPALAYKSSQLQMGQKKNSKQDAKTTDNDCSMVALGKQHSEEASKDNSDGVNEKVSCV
How it was run: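 CHO cells stably expressing human HTR2A were plated for 18 h at 37 C, then loaded with calcium dye for 1 h. Compounds were preincubated 5 min at room temperature before DOI (4 nM solution) was added. Kinetic fluorescence was read for 3 min.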

[10] = target: 5-hydroxytryptamine receptor 2A (Homo sapiens) (UniProt P28223); experiment: 5-hydroxytryptamine receptor 2A (HTR2A) small molecule agonists, cell-based qHTS assay (AID 1963587); also: nearly all actives have a fitted effect of over 30% in size
How it was run: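 Kinetic calcium-flux fluorescence (2 min, 1 sec intervals) after compound addition in agonist mode. HTR2A-CHO cells were cultured 18 h, then dye-loaded 1 h at 37 C.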

[11] = target: Muscarinic acetylcholine receptor M1 (Homo sapiens) (UniProt P11229); experiment: Cholinergic receptor muscarinic 1 (CHRM1) small molecule agonists, cell-based qHTS assay (AID 1963589); also: nearly all actives have a fitted effect of over 35% in size; also: potency is read from the fitted curve at half-maximal effect
Sequence of Muscarinic acetylcholine receptor M1 (Homo sapiens) (P11229 whole entry, looked up): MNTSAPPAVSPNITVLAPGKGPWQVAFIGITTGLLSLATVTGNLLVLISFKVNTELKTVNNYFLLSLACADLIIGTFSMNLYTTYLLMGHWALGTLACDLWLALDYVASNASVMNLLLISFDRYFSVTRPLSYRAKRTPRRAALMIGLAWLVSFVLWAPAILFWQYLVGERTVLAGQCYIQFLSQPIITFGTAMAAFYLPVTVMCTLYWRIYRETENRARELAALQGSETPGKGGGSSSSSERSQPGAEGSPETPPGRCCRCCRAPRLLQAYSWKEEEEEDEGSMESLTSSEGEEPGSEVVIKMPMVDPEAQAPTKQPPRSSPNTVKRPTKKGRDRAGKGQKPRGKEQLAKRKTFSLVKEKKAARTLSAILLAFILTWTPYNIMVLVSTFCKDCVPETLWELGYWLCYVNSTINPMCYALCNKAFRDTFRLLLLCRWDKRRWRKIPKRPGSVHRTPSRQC
How it was run: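 Calcium flux read-out: kinetic fluorescence at 1 sec intervals after pin-tool compound addition to dye-loaded CHRM1-CHO cells (human M1). Agonist mode; 15 concentrations tested in triplicate independent runs.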

[12] = cAMP Responsive Elements (CRE) small molecule agonists, cell-based qHTS assay (AID 1963590)
How it was run: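 Beta-lactamase reporter readout: LiveBLAzer B/G FRET substrate, 2 h at room temperature, added after 3 h compound treatment of CRE-bla HEK 293T cells at 37 C/5% CO2.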

[13] = cAMP Responsive Elements (CRE) small molecule antagonists, cell-based qHTS assay (AID 1963591; active = well fitted inhibition curve with a large enough effect in the signal ratio in the repeat runs, not every such curve was filed as active; the % refers to the signal ratio)
How it was run: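 HEK293T CRE-bla; 18 h preincubation; compound pin-transfer; NKH477 0.25 uM final, 3 h, 37 C; LiveBLAzer FRET substrate 2 h RT.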

[14] = target: Beta-2 adrenergic receptor (Homo sapiens) (UniProt P07550); experiment: Adrenergic beta2 receptor (ADRB2) small molecule antagonists, cell-based qHTS assay (AID 1963592); also: series mostly up to about 92 µM; nearly all actives have a fitted effect of over 50% in size
Sequence of Beta-2 adrenergic receptor (Homo sapiens) (P07550 whole entry, looked up): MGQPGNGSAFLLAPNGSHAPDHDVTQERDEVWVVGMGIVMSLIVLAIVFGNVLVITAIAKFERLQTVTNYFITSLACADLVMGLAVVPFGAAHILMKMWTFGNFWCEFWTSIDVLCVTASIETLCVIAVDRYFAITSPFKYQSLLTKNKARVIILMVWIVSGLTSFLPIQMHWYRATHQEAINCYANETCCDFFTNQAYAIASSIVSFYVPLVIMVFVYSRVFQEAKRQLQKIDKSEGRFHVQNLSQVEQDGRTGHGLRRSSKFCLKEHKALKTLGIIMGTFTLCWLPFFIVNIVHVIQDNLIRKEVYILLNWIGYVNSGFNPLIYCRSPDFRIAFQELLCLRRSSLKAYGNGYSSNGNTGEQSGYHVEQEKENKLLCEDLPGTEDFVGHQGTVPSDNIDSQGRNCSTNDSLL
How it was run: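 Assay format: CHO-ADRB2 cells, 18-20hr seeding at 37C/5% CO2, then compound plus 1nM isoproterenol agonist mix for 0.5hr RT. Homogeneous time-resolved fluorescence cAMP detection after 1hr, expressed as 665/615 nm ratio.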

[15] = target: Beta-2 adrenergic receptor (Homo sapiens) (UniProt P07550); experiment: Adrenergic beta2 receptor (ADRB2) small molecule agonists, cell-based qHTS assay (AID 1963593);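 also: CHO cells stably overexpressing human ADRB2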
How it was run: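 CHO cells stably over-expressing ADRB2 were plated overnight at 37C, then dosed with compounds plus a stimulation mix containing 100uM IBMX and 25uM Ro-20-1724 for 0.5hr at room temperature. cAMP was measured by HTRF competition, 1hr.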

[16] = target: D(2) dopamine receptor (Homo sapiens) (UniProt P14416); experiment: Dopamine D2 receptor (DRD2) small molecule agonists, cell-based qHTS assay (AID 1963594); also: nearly all actives have a fitted effect of over 35% in size
Sequence of D(2) dopamine receptor (Homo sapiens) (P14416 whole entry, looked up): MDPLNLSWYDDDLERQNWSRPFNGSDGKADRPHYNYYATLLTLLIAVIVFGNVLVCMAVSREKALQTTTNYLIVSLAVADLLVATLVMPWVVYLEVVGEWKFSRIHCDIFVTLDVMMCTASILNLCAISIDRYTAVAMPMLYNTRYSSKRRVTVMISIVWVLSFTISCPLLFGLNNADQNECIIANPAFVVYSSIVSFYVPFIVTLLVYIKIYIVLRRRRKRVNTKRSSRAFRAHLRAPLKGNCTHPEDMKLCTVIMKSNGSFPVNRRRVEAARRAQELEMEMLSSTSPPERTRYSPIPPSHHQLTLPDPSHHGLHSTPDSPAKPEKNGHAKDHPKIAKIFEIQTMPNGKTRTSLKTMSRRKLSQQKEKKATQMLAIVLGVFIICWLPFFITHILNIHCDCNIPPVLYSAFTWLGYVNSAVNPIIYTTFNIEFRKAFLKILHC
How it was run: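 cAMP accumulation in DRD2-HEK293 cells measured by HTRF after 1 h detection; compounds added 10 min before NKH477 (200nM […]) forskolin-analogue stimulation, 30 min at room temperature, with Ro20-1724 present at 0.1 mM final.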

[17] = target: D(2) dopamine receptor (Homo sapiens) (UniProt P14416); experiment: Dopamine D2 receptor (DRD2) small molecule antagonists, cell-based qHTS assay (AID 1963595; active = well fitted inhibition curve with a large enough effect in the signal ratio in the repeat runs, with a control signal flat; the % refers to the signal ratio)
How it was run: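 HTRF cAMP read-out at 665 and 620 nm emission (340 nm excitation). Antagonist mode: compounds were tested against 12 nM quinpirole in DRD2-HEK293 cells, with 200 nM NKH477 raising cAMP and 0.1 mM Ro20-1724 blocking its breakdown.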

[18] = p53 small molecule agonists, cell-based qHTS assay with rat liver microsomes: qHTS cell viability counter screen (AID 1963580); also: nearly all actives have a fitted effect of over 45% in size
How it was run: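 Cytotoxicity counter screen: intracellular ATP read by CellTiter-Glo luminescence in the p53 reporter wells. HCT-116 p53RE-bla cells were treated for 16 h at 37 C alongside rat liver microsomes and NADPH, each 0.5 mg/mL final.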

[19] = p53 small molecule agonists, cell-based qHTS assay: qHTS cell viability counter screen (AID 1963581); also: nearly all actives have a fitted effect of over 45% in size
How it was run: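 Cytotoxicity read-out: ATP-based luminescence (CellTiter-Glo, 30 min RT) measured in the same wells as the p53 reporter assay, HCT-116 p53RE-bla cells, 16 h compound exposure at 37 C.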

[20] = target: Muscarinic acetylcholine receptor M1 (Homo sapiens) (UniProt P11229); experiment: Cholinergic receptor muscarinic 1 (CHRM1) small molecule antagonists, cell-based qHTS assay (AID 1963588); also: nearly all actives have a fitted effect of over 40% in size
How it was run: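 Compounds were tested at 15 concentrations in three independent runs. Dye-loaded CHRM1-CHO cells were exposed 5 min at room temperature before stimulation by acetylcholine added at 50nM. Intracellular calcium was read kinetically on FDSS for 3 min.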

Compound | Potency [1] | Potency [2] | Potency [3] | Potency [4] | Potency [5] | Potency [6] | Potency [7] | Potency [8] | Potency [9] | Potency [10] | Potency [11] | Potency [12] | Potency [13] | Potency [14] | Potency [15] | Potency [16] | Potency [17] | Potency [18] | Potency [19] | Potency [20]
O=c1[nH]c2ccccc2c(=O)o1 | inactive | inactive | inactive | inactive | inactive | inactive | inactive | inactive | inactive | inactive | inactive | inactive | inactive | inactive | inactive | inactive | inactive |  |  | 
CCCC[n+]1ccccc1C | inactive | inactive | inactive | inactive | inactive |  | inactive |  | inactive | inactive | inactive | inactive | inactive | inactive | inactive | inactive | inactive | inactive | inactive | inactive
CCC[N+]1(C)CCCC1 | inactive | inactive | inactive | inactive | inactive |  | inactive |  | inactive | inactive | inactive and 24.3 µM (active) and 21.9 µM (active) | inactive | inactive | inactive | inactive | inactive | inactive | inactive | inactive | inactive
CCOP(=O)(CN(CCO)CCO)OCC | inactive | inactive | inactive | inactive | inactive | inactive | inactive | inactive | inactive | inactive | inactive | inactive | inactive | inactive | inactive | inactive | inactive |  | inactive | inactive
C=CC(=O)OCCCCCC(C)C | inactive | inactive | inactive | inactive | inactive | inactive |  | inactive | inactive | inactive |  | inactive |  | inactive |  | inactive | inactive | inactive | inactive | inactive
OCCN(CCO)CCO | inactive | inactive | inactive | inactive | inactive |  | inactive |  | inactive | inactive | inactive | inactive | inactive | inactive | inactive | inactive | inactive | inactive | inactive | inactive
c1ccc2c(c1)CCCC2 | inactive | inactive | inactive | inactive | inactive | inactive |  | inactive | inactive | inactive | inactive | inactive | inactive | inactive | inactive | inactive | inactive | inactive | inactive | inactive
COC(=O)c1ccccc1N | inactive | inactive | inactive | inactive | inactive | inactive | inactive | inactive | inactive | inactive | inactive |  | inactive | inactive | inactive | inactive | inactive |  | inactive | 
CC(C)(C)c1ccccc1O | inactive | inactive | inactive | inactive | inactive |  | inactive |  | inactive | inactive | inactive | inactive | inactive | inactive | inactive | inactive | inactive | inactive | inactive | inactive
CCOS(=O)(=O)OCC | inactive | 68.7 µM (active) and inactive | inactive | inactive | inactive |  | inactive | inactive | inactive | inactive | inactive | inactive | inactive | inactive |  |  | inactive | inactive | inactive | inactive
CCCCc1c(C)nc(NCC)[nH]c1=O | inactive | inactive | inactive | inactive | inactive | inactive | inactive | inactive | inactive | inactive | inactive | inactive | inactive | inactive | inactive | inactive | inactive |  | inactive | inactive
COP(=S)(OC)Oc1cc(Cl)c(Cl)cc1Cl | inactive | 68.1 µM (active) | inactive | inactive | inactive |  | inactive | inactive | inactive | inactive | inactive | inactive | inactive | inactive |  | inactive | inactive | inactive | inactive | inactive
O=C(O)c1ccccn1 | inactive | inactive | inactive | inactive | inactive | inactive | inactive | inactive | inactive | inactive | inactive | inactive | inactive | inactive | inactive | inactive | inactive |  | inactive | 
O=P(OCC(Br)CBr)(OCC(Br)CBr)OCC(Br)CBr (stereo not given) | inactive | inactive | inactive | inactive | inactive |  | inactive | inactive | inactive |  | inactive |  | inactive | inactive |  | inactive | inactive | inactive | inactive | inactive
N#Cc1cc([N+](=O)[O-])ccc1N | inactive | inactive | inactive | inactive | inactive | inactive | inactive |  | inactive | inactive | inactive | inactive | inactive | inactive | inactive | inactive | inactive | inactive |  | inactive
CNC(=O)Oc1cccc2c1OC(C)(C)C2 | inactive | inactive | inactive | inactive | inactive |  | inactive | inactive | inactive | inactive | inactive | inactive | inactive | inactive | inactive | inactive | inactive | inactive | inactive | inactive
